Reference: PubChem BioAssay (NCI)
About 83,000 compounds went through this panel and 20% of them were active in at least one assay; those are over-represented in the sample as a whole.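 For each line, cells grew in 96-well plates with the test compound present at a single concentration for 48 hours.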 A number with no mark means an inactive call. Calls of active or inactive are those of the source.

What follows are compounds tested on MDA-MB-435 melanoma (assay: NCI-60 one-dose screen, 48 h (100 = growth as untreated, 0 = no growth, -100 = all killed)). Details: 10 µM unless noted.
Method: Growth inhibition of the MDA-MB-435 human Melanoma tumor cell line is measured as a screen for anti-cancer activity. Cells are grown in 96 well plates and exposed to the test compound for 48 hours. Compounds are tested at a single concentration, which is 10^-5 M for most compounds. The reported endpoint is percent growth (GI% or GIPRCNT), where numbers from 0 - 100% represent growth inhibition, and numbers from -100% - 0 represent cell death. For example, a value of 40 represents 60% growth inhibition. A value of 0 means no net growth occurred over the course of the experiment. A value of -40 indicates 40% of cells at the beginning of the experiment died by the end of the experiment. A value of -100 means all cells are dead at the end of the experiment.
NCI-60 Human Tumor Cell Lines Screen was performed using the standard one-dose NCI protocol, which is described in more detail at https://dtp.cancer.gov/discovery_development/nci-60/default.htm.
Compounds with GIPRCNT values below 10 were considered active. Activity score was based on GIPRCNT using the following formula: […]
Score is 0 for GIPRCNT values of 100 or above, 50 for GIPRCNT values of 0, and 100 for GIPRCNT values of -100.

| Structure (SMILES) | growth |
| --- | --- |
| Nc1cc(Cl)c(S(N)(=O)=O)cc1S(N)(=O)=O | 113% |
| Cc1c(NCc2nnc3n(Cc4ccccc4)c(=O)c4c5c(sc4n23)CCCC5)c(=O)n(-c2ccccc2)n1C | 73.5% |
| C=C(C)[C@@H]1C[C@H](O)Cc2cc(Cl)cc(Cl)c2N1 | 105% |
| CCN(CC)CCNc1ccc(Cl)cc1Cl | 111% |
| COC(=O)[C@]12CC[C@@H](C)[C@H](C)[C@@H]1C1=CC[C@@H]3[C@@]4(C)C[C@@H](OC(=O)c5ccco5)[C@H](O)[C@@](C)(CO)[C@@H]4[C@H](O)C[C@@]3(C)[C@]1(C)CC2 | -86.7% (active) |
| CCN(CC)CCOc1ccccc1-n1c(C)ccc1-c1ccccc1 | 42.1% |
| CCCCCCCCCCCCCCCCN=C(CC(=O)O)C(=O)O | 96.7% |
| COc1cc(C2NC(c3ccc(Cl)cc3)C(C)C(=NC(=O)c3cnccn3)C2C)cc(OC)c1OC (stereo not given) | 108% |
| COc1cc(Oc2cc(-c3cccnc3)ccc2NC(=O)Nc2ccc(F)cc2F)cc(OC)c1OC | 109% |
| N#CCCCCCn1c2ccccc2c2c3c(c4c5ccccc5[nH]c4c21)C(=O)N(O)C3=O | 14.3% |
| NS(=O)(=O)c1ccc(NC2=C(Cl)C(=O)c3ccccc3C2=O)cc1 | 124% |
| Cc1c(C(N)=O)sc2c1c(=O)n(Cc1ccccc1)c1nnc(SCC(=O)Nc3ccc(Cl)cc3)n21 | 40.7% |
| CCOc1nc(-c2ccccc2)cc2c(O)c(C(=O)n3nc(C)cc3C)[nH]c(=O)c12 | 112% |
| COc1cc(C2CC(c3ccc(C)cc3)=NN2C(C)=O)ccc1Oc1ccnc2cc(Cl)ccc12 (stereo not given) | 100% |
| COc1cc([C@@H]2c3cc4c(cc3C(O[C@@H]3O[C@@H]5CO[C@@H](c6cccs6)OC5[C@H](O)[C@H]3O)C3COC(=O)[C@@H]32)OCO4)cc(OC)c1O (stereo not given in full) | -21.1% (active) |
| COC(=O)CC1=C(C)/C(=C/c2[nH]c(-c3ccc[nH]3)cc2OC)N=C1C | -4.71% (active) |
| CC(=O)Oc1c(C)c(OC(C)=O)c2c(c1C(C)=O)OC1CC(=O)C(C(C)=O)=C(O)C21C (stereo not given) | 105% |
| COc1cccc2c1C(=O)c1c(O)c3c(c(O)c1C2=O)C[C@@](O)(/C(C)=N/NC(=O)c1cccc([N+](=O)[O-])c1)C[C@@H]3OC1CC(N)C(O)C(C)O1 (stereo not given in full) | -34.3% (active) |
| CCCCCCCC/C=C/CCCCCCCC1=NC(C)(C)CN1CC(C)O (stereo not given) | 6% (active) |
| O=C(C(=O)N1CCCCC1)c1ccc(OC2OC(CO)C(O)C(O)C2O)cc1 (stereo not given) | 107% |

| Structure (SMILES) | growth |
| --- | --- |
| CCC(C)CC(C)C(=O)c1c(O)ccn(O)c1=O (stereo not given) | 46.8% |
| O=C(C(Br)Br)C(Br)C(Br)c1ccccc1 (stereo not given) | 82.3% |
| COc1ccc(C2CC(c3ccc(OC)c(OC)c3)=NN2C(=O)c2cc(OC)c(OC)c(OC)c2)cc1 (stereo not given) | -26.6% (active) |
| Cc1cc2c(cc1C)Nc1sc(NC(=O)CN3CCN(C)CC3)nc1C(=O)N2 | 111% |
| C=Cc1nn2c(CCC(=O)c3nc4ccccc4[nH]3)nnc2s1 | 100% |
| COc1ccc(C2CC(c3ccc(OC)c(OC)c3)=NN2C(=O)c2cc(OC)c(OC)c(OC)c2)c(OC)c1 (stereo not given) | 3.86% (active) |
| ClC1=C(Cl)C(Cl)=C(Cl)C1=C/C=C/c1ccccc1 | -28.5% (active) |
| COc1ccc(OC)c(NC(=O)c2cc3oc4ccccc4c3cc2O)c1 | 105% |
| O=C(Nc1ccc(Nc2ccncc2)cc1)c1ccc(Nc2ccnc3ccc([N+](=O)[O-])cc23)cc1[N+](=O)[O-] | 63.1% |
| c1cnc2n[nH]c(Nc3ncnc4c3sc3ncccc34)c2c1 | 101% |
| CC[N+](CC)(CCOCCOCC[N+](CC)(CC)Cc1ccc([N+](=O)[O-])cc1)Cc1ccc([N+](=O)[O-])cc1 | 104% |
| O=C(Nc1nc(-c2ccc(Cl)cc2)cs1)c1cc(O)c(O)c(O)c1 | 41% |
| Cc1c(C(N)=O)sc2ncn(CC(=O)Nc3ccc(Cl)cc3)c(=O)c12 | 106% |
| O=Nc1ccc(O)c(=O)cc1 | 32% |
| COc1ccc(-c2noc(N)c2-c2cc(OC)c3c(c2)OCO3)cc1 | -59.3% (active) |
| O=C1c2ccccc2C(=O)c2c1cccc2-n1nnc2ccccc21 | 121% |
| O=C(Nc1ccc(Cl)cc1)c1cc2c(cc1O)[nH]c1ccccc12 | -25.6% (active) |
| CCOC(=O)c1c2c(c(C)n1Cc1ccc(OC)cc1)-c1nc(N)ncc1CC2 | 110% |
| CN=C(NC)N/N=C(C)\C=N\NC(=NC)NC | 104% |
| CSc1nc2c(c(=O)n1C)C(c1ccccc1)C1=C(N2)/C(=C/c2ccccc2)CCC1 (stereo not given) | 4.1% (active) |
